Screening data as filed in PubChem.
Most compounds without a hit are left out; they make up all but 12% or so of the library.
JMJD2A Tudor inh: qHTS Assay for Inhibitors of JMJD2A-Tudor Domain; Lysine-specific demethylase 4A (Homo sapiens), O75164; AlphaScreen JMJD2A-Tudor / H3K4me3 peptide binding; Potency, µM (doses to about 114 µM), inactives show top-dose activity change, negative = inhibition, most hits filed as inhibitors; 390,000 compounds, 4.4% hits; AID 504339, 2011; note: % is set by controls: 0 for no effect and ±100 for the full control effect; nearly all actives have a fitted effect of over 50% in size
G9a inh: qHTS Assay for Inhibitors of Histone Lysine Methyltransferase G9a. Histone-lysine N-methyltransferase EHMT2 (Homo sapiens), Q96KQ7. G9a H3K9 monomethylation, AlphaScreen, 2 h. Potency, µM (series often up to 102 µM), without a hit: top-dose activity, negative = inhibition, most hits filed as inhibitors. 350,000 compounds, 8.8% hits. AID 504332, 2011; note: % is set by controls: 0 for no effect and ±100 for the full control effect; nearly all actives have a fitted effect of over 75% in size
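G9a (20 nM) was preincubated 15 min with compound, then reacted 2 h at room temperature with 500 nM biotin-H3K9 peptide and 20 µM SAM. Monomethyl-H3K9 detected by AlphaScreen using anti-H3K9me1 antibody.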
L3MBTL1 inh: qHTS Assay for the Inhibitors of L3MBTL1 | Lethal(3)malignant brain tumor-like protein 1 (Homo sapiens), Q9Y468 | AlphaScreen L3MBTL1–H3K9me1 peptide binding | Potency, µM (highest dose often 57.1 µM), inactives show at the top dose activity, negative = inhibition, actives largely listed as inhibitors | 230,000 compounds, 0.66% hits; note: % is set by controls: 0 for no effect and ±100 for the full control effect; nearly all actives have a fitted effect of over 60% in size
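Displacement of a biotinylated histone H3(1-15) peptide monomethylated at Lys9 (75 nM) from L3MBTL1 (50 nM) was measured by AlphaScreen after a 30 min room-temperature compound incubation; cefsulodin titration served as intraplate control.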
Sfp inh: qHTS Assay for Inhibitors of Bacillus subtilis Sfp phosphopantetheinyl transferase (PPTase); Biochemical Sfp PPTase activity, qHTS; 310,000 compounds, 3.5% hits; Potency, µM, for the others: largest response in the series, negative = inhibition, usual class: inhibitors; AID 1490, 2009; 4'-phosphopantetheinyl transferase ffp (Bacillus subtilis), Q9F4F7;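 note: the enzyme is Sfp with the accession as filed and its product quenches rhodamine fluorescence; 0% = enzyme reaction without inhibitor and -100% = no enzyme wells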
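Buffer: 50 mM Hepes-Na pH 7.6, 10 mM MgCl2, 0.01% Nonidet P-40, 0.01% BSA. Enzyme 15 nM, pre-exposed to compound 15 min; substrates then added and fluorescence change tracked over 30 min.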
BAZ2B inh: qHTS Assay for Inhibitors of BAZ2B. Potency, µM (series often up to 114 µM), for inactives: top-dose activity change, negative = inhibition, usual class: inhibitors. 360,000 compounds, 4.4% hits. AlphaScreen BAZ2B-H3K14Ac peptide displacement. Bromodomain adjacent to zinc finger domain protein 2B (Homo sapiens), Q9UIF8; note: % is set by controls: 0 for no effect and ±100 for the full control effect; nearly all actives have a fitted effect of over 60% in size
Target sequence (Q9UIF8 whole entry, looked up, the tested form may be a part): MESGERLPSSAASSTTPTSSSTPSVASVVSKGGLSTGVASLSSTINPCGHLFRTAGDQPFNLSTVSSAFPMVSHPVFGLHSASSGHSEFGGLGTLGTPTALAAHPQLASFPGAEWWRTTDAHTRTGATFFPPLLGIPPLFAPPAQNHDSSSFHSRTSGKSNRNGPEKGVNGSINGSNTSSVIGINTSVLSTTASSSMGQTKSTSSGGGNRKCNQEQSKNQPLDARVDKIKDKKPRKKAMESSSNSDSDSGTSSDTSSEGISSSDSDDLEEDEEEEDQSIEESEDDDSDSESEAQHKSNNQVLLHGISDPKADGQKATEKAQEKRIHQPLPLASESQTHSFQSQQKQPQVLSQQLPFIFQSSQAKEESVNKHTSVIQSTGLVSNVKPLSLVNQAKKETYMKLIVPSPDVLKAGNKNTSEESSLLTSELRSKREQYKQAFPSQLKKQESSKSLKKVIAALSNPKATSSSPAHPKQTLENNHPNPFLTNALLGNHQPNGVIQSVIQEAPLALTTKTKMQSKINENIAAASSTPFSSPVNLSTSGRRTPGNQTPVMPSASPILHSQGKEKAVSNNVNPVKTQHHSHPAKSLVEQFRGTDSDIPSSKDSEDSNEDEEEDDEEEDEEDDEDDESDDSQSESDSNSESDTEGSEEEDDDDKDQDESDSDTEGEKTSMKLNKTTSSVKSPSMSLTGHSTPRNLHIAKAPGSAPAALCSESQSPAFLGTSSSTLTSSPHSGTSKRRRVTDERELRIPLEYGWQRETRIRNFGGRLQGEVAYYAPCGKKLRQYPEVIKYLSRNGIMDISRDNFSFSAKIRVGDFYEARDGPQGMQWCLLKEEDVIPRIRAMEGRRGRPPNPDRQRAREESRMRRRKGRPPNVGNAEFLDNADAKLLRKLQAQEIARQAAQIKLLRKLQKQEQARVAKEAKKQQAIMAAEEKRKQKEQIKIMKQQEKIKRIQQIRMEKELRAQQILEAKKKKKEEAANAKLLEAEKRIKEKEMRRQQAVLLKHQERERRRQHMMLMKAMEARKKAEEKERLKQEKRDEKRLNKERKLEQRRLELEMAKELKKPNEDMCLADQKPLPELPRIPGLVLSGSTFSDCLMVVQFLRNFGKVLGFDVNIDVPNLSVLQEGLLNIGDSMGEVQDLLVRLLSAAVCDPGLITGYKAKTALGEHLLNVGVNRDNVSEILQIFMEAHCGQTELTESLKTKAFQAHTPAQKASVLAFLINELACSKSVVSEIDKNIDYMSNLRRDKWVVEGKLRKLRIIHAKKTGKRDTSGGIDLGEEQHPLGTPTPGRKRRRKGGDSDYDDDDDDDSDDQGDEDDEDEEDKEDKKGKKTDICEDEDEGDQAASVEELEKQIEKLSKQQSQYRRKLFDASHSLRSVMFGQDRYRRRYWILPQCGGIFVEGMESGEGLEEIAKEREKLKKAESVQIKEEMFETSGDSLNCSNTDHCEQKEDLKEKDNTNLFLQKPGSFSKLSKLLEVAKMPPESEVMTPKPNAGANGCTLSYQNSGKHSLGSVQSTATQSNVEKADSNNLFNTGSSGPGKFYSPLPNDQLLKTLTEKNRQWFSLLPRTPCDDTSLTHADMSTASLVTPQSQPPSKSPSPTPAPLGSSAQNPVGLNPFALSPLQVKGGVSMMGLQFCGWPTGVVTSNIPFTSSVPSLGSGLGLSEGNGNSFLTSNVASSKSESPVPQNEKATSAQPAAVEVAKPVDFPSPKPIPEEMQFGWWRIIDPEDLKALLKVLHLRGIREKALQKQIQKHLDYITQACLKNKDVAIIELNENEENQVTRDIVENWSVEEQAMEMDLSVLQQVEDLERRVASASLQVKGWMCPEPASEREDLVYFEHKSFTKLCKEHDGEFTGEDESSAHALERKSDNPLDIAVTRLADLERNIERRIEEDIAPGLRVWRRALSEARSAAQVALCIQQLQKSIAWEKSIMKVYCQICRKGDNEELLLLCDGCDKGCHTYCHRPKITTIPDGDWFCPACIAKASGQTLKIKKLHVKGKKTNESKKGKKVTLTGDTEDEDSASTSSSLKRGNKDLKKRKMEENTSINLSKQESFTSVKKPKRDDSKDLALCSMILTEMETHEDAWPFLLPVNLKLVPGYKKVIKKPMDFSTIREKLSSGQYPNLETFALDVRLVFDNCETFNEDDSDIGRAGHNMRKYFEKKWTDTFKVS
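Compounds, titrated to a top concentration of 110 uM, were incubated 30 min at room temperature with preformed BAZ2B/acetyl-K14 H3 peptide complex (50 nM each). Proximity signal was measured by AlphaScreen after 20 min with beads.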
HP1b binding inh: HTS for Inhibitors of HP1-beta Chromodomain Interactions with Methylated Histone Tails | 390,000 compounds, 0.56% hits | AID 540317, 2011 | Chromobox protein homolog 1 (Homo sapiens), P83916 | AlphaScreen HP1-beta / biotin-H3K9me3 peptide binding | Potency, µM (top dose mostly 114 µM), for the others: at the highest dose activity change, negative = inhibition, actives largely listed as inhibitors; note: nearly all actives have a fitted effect of over 70% in size
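HP1-beta protein (50 nM final) preincubated 30 min at room temperature with biotinylated H3(1-18)K9me3 peptide (50 nM) in PBS pH 7.4, 0.01% Tween-20, then compound added for 30 min. AlphaScreen streptavidin donor/nickel chelate acceptor beads (10 ug/mL final), 30 min dark, luminescence read.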
Active calls of the source: *; ? = inconclusive; / = no result given; ! = a repeat was not active; [ ] = remark or other dose. Calls come from the whole dose curve; as a rule, active = well fitted curve in the direction sought with a large enough effect; inconclusive = small, poorly fitted or top-dose-only effect, or another doubt; inactive = no such curve, though single readings can be large; an effect the other way counts as inactive or inconclusive. Potency is the fitted concentration of half-maximal effect.

SMILES	JMJD2A Tudor inh	G9a inh	L3MBTL1 inh	Sfp inh	BAZ2B inh	HP1b binding inh
O=c1oc2ccccc2c2c1C1O[C@](c3ccsc3)(Cc3ccccc31)O2	/	/	/	-12%	8.9µM*	/
CCn1c(SCC(=O)N/N=C/C=C/c2ccccc2[N+](=O)[O-])nnc1-c1ccc(Cl)cc1	/	-8%[59 µM]	-9%	-9%	-10%	/
OCCC1CN(Cc2c(O)ccc3ccccc23)CCN1CCc1ccccc1 (stereo unspecified)	?	2µM*	-15%	2%	-29%	-2%
COc1cc(/C=N/NC(=O)c2ccc(-n3cccc3)cc2)ccc1O	?	79µM*	-8%	-2%	?	-34%
Cc1cc(Br)ccc1NC(=O)C1CCN(S(=O)(=O)c2cccc3nsnc23)CC1	-13%	-21%[59 µM]	/	/	/	25%
CO/N=C(\C(=O)N[C@@H]1C(=O)N2C(C(=O)[O-])=C(C[N+]3(C)CCCC3)CS[C@@H]12)c1csc(N)n1	/	-43%[12.7 µM]	/	-23%	/	/
O=C(Nc1cc(S(=O)(=O)N2CCOCC2)ccc1N1CCCCC1)c1cc(-c2ccccn2)nc2ccccc12	79µM*	2.8µM*	-1%	13µM*	-31%	?
Cc1nn(C)c(C)c1CN(Cc1nc(CCC(C)C)no1)C(C)C	-9%	?	-5%	14%	-16%	35%
COC(=O)Cn1cc(C#N)c2ccccc21	-8%	10µM*	-7%	1%	0%	17%
CC1CCN(CC[C@H]2CCCN2S(=O)(=O)c2cccc(O)c2)CC1	-14%	25µM*!	10%	-5%	4%	53%
O=C(OCC(=O)N1CCN(Cc2ccccc2)CC1)c1cc(Cl)ccc1[N+](=O)[O-]	-29%	17%[12.7 µM]	-2%	/	-36%	-4%
CCC1(c2ccccc2)SC(N)=NC1=O (stereo unspecified)	-10%	/	/	/	/	19%
O=C(c1ccc2c(c1)OCCO2)C1CCN(C(=O)Nc2ccccc2F)CC1	-10%	-17%	/	11%	-30%	-5%
CSc1nsc(SC)c1NC(=O)N1CCCCC1	-5%	45µM*	/	6%	6%	28%
Cc1nnc(SCc2cc(=O)oc3cc(O)ccc23)n1Cc1ccccc1	2%	-31%[59 µM]	3%	8%	0%	34%
CCOC(=O)C1CCN(C(=O)Cn2cnc3sc(C)c(S(=O)(=O)N4CCOCC4)c3c2=O)CC1	-4%	15%	/	19%	-11%	25%
O=C(CC(NC(=O)C(F)(F)F)c1ccccc1)Nc1nnc(CCc2ccccc2)s1 (stereo unspecified)	-17%	10µM*	-9%	18µM*	9%	-12%
COc1cccc(/C=N/NC(=O)CCn2nnc3ccccc32)c1	-31%	2%	8%	12%	8%	6%
COc1ccc(NCc2nc3ccccc3n2CCOc2ccccc2C)cc1	20µM*	?	/	/	13µM*	?
Cc1cc(/C=N/NC(N)=S)c(C)n1-c1ccc(Br)cc1	-26%	0%[59 µM]	/	-29%	?	8%
CCOC(=O)C1=C(N)N2C(=O)C(C)SC2=C(C(=O)OC)C1c1cccc(OC)c1 (stereo unspecified)	-22%	8%	/	-8%	-8%	24%
O=[N+]([O-])c1cccc(-c2nc(Oc3ccc(Cl)cc3)c3ccccc3n2)c1	/	11µM*	-7%	-30%	?	/
CCOc1ccc(N2C(=O)CC(NCCc3ccc(S(N)(=O)=O)cc3)C2=O)cc1 (stereo unspecified)	-11%	25µM*	4%	2%	4%	45%
CCOc1ccc(-c2n[nH]c(=S)c3ccccc23)cc1	-15%	-6%	/	3%	-4%	58%
CCN(c1ccccc1)S(=O)(=O)c1ccc(N2CCN(c3ccc(O)cc3)CC2)nc1	22µM*	/	?	/	/	50µM*
SMILES	JMJD2A Tudor inh	G9a inh	L3MBTL1 inh	Sfp inh	BAZ2B inh	HP1b binding inh
O=C(NP(=O)(N1CCCC1)N1CCCC1)C1=C(N2CCOCC2)/C(=C/c2cccc([N+](=O)[O-])c2)CC1	-25%	45µM*	-25%	-6%	45µM*	-6%
Cc1cc(O)c2c(c1O)C(=O)[C@]13C(=C2O)C(=O)[C@@H]2[C@@H](O)[C@H]1[C@@H]1[C@H](O)[C@H]3C(=O)C3=C(O)c4c(O)cc(C)c(O)c4C(=O)[C@]312	7.9µM*	/	4.5µM*	/	/	?
CC(=O)N1CCN(C(=O)CNC(=O)c2cccs2)CC1	-11%	-3%[2.33 µM]	-3%	/	-11%	40%
COc1cccc(Nc2ncc3nc(-c4cccs4)c(=O)n(C[C@H]4CCCO4)c3n2)c1	/	-2%[0.501 µM]	/	-3%	/	/
CC(C)SC1=NC(C)(C)C=C(/C=C/c2c(Cl)cccc2Cl)N1	-3%	45µM*	/	-15%	-15%	58%
Cc1cccc(S(=O)Cc2ccc(C(=O)NC3CCN(Cc4ccccc4)CC3)o2)c1 (stereo unspecified)	-26%	-3%	/	22%	-18%	53%
COCc1cc(N2CCCCC2)nc(-c2ccccc2)n1	20µM*	83%	7%	0%	50%	18%
O=[N+]([O-])c1ccc(Cl)cc1N1CCCC1	-34%	/	-16%	10%	?	10%
COc1ccc(N2CCN(C(=O)C(C)n3c(=O)cc(C(F)(F)F)c4c(C)nn(C)c43)CC2)cc1 (stereo unspecified)	-24%	10µM*	/	/	35µM*	?
CN(C(=O)c1ccc(N2CCOCC2)c([N+](=O)[O-])c1)C1CCCCC1	-9%	19%	-3%	0%	-8%	24%
O=Cc1cc(Br)c(OC(=O)N2CCOCC2)c(Br)c1	-11%	-3%	/	8%	-3%	31%
O=c1c2ccccc2nc2oc3ccccc3n12	-13%	25µM*	-4%	?	5%	-10%
CN(C)c1ccc(C(=S)NC2CCCCC2)cc1	?	5.6µM*	?	20µM*	-34%	?
COc1cccc(C(=O)CC2(O)C(=O)Nc3ccc(Cl)cc32)c1 (stereo unspecified)	2%	-28%[59 µM]	/	/	7%	28%
CCOCCCNCc1ccc(Cl)cc1	1.1µM*	11µM*	5%	-22%	71µM*	?
CCOC(=O)c1c(-c2cccs2)csc1NC(=O)c1ccco1	-2%	-17%[59 µM]	-5%	10%	0%	28%
